Screening data: PubChem, National Center for Advancing Translational Sciences (NCATS)
Shown are actives, neighbours in structure and some others; about 2.5% of the full set was active somewhere.
IkB signaling = suppresses IkB signaling in ABC-DLBCL reporter cells; Potency, µM (titrated, usually from 57.1 µM); ABC-DLBCL IkBa-CBG/CBR dual luciferase ratio, 4 h; response scale: scaled: untreated 0%, proteasome inhibitor 100%; 110,000 tested, 0.04% active; active means well fitted curve in the direction sought with a large enough effect in the signal ratio, not every such curve was filed as active; inconclusive means small, poorly fitted or top-dose-only effect, or a change in a side signal; the % refers to the signal ratio;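 further: the direction sought is a rising ratio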
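In this assay, an IκBα–CBG68 fusion accumulates when IKK-driven degradation is blocked; native CBR normalizes for cell number. OCI-Ly3 cells were treated 4 h with compound and doxycycline, then green and red light read after Chroma-Glo addition.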
Luciferase inh = blocks Photinus pyralis firefly luciferase activity; P08659; purified firefly luciferase, luminescence, 8 min; Potency, µM (titrated, usually from 57.1 µM), usual class: inhibitors; 72,000 tested, 2.2% active; further: nearly all actives have a fitted effect of over 40% in size
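Luminescence read-out after 8 min at room temperature; enzyme reaction used luciferin plus 10 uM ATP (linear range) in imidazole buffer pH 7.2 with KCl, MgCl2, Tween 20 and BSA. Each sample was run as a titration.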
Caspase-7 inhib = allosteric or competitive inhibitors of human caspase-7; P55210; Potency, µM (titrated, usually from 57.5 µM), most hits filed as inhibitors; recombinant caspase-7, Ac-DEVD-AFC fluorescence rate; 75,000 tested, 0.02% active; AID 889; active means well fitted inhibition curve with a large enough effect in the main read-out, with a control signal flat, not every such curve was filed as active; inconclusive means small, poorly fitted or top-dose-only effect, or a change in a side signal
p53ts 39C kill = cytotoxicity in p53ts cells at nonpermissive temperature | H1299-p53A138V viability at 39C, ATP luminescence, 24 h | 130,000 tested, 1.5% active | AID 902 | Potency, µM (series often up to 46.1 µM), actives largely listed as cytotoxic; further: nearly all actives have a fitted effect of over 55% in size
Caspase-1 inhib = blocks human caspase-1 allosterically or competitively; P29466; Caspase-1 enzyme, Ac-WEHD-AFC fluorogenic rate; Potency, µM (titrated, usually from 57.5 µM), usual class: inhibitors; 75,000 tested, 0.03% active; AID 900
p53ts 32C tox = cytotoxicity in p53ts cells at permissive temperature; H1299-p53A138V at 32C, ATP luminescence viability, 24 h; Potency, µM (doses to about 46.1 µM), actives largely listed as cytotoxic; 130,000 tested, 0.93% active; further: nearly all actives have a fitted effect of over 55% in size
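Cells: H1299 p53ts (A138V), 600/well, pre-incubated 16–30 h at 37C. Cpd up to 46 uM, 24 h, 32C. Readout: ATPlite luminescence, 20 min RT. Normalization: DMSO vs tamoxifen 100 uM. AC50 by Hill equation.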
Numbers stand for hits; 0 = inactive; ? = inconclusive; - = not tested or not shown; [ ] = dose if it differs, or a comment. Unless noted, the call rests on the fitted dose curve; in most records, active means well fitted curve in the direction sought with a large enough effect; inconclusive means small, poorly fitted or top-dose-only effect, or another doubt; inactive means no such curve, though single readings can be large; an effect the other way counts as inactive or inconclusive.

SMILES | IkB signaling | Luciferase inh | Caspase-7 inhib | p53ts 39C kill | Caspase-1 inhib | p53ts 32C tox
O=C(CCN1C(=O)c2ccccc2C1=O)N1CCN(Cc2ccccc2)CC1 | - | - | 0 | 0 | 0 | 0
COC(=O)Cc1c(C)nc2nc(-c3ccccc3)[nH]n2c1=O | 0 | 25µM | 0 | 0 | 0 | 0
COc1cccc(-c2nc(CS(=O)CC(=O)NCCCOC(C)C)c(C)o2)c1 (configuration not stated) | 0 | 0 | 0 | 0 | 0 | 0
O=C(Nc1ccc(N2CCOCC2)c(Cl)c1)c1ncn[nH]1 | 0 | 20µM | 0 | ? | 0 | ?
CC(=O)C(C(C)=O)c1c(Cl)c(O)c(O)c2c(C(=O)c3ccccc3)coc12 | ? | ? | 0 | ? | 0 | 13µM
COc1ccc(C(CC(=O)Nc2nccs2)n2cccc2)cc1 (configuration not stated) | ? | 16µM | 0 | ? | 0 | ?
Cc1ccc(C)c(Nc2nn3c(=O)c4ccc(C(=O)NCc5ccccc5)cc4nc3s2)c1 | ? | - | - | 13µM | - | ?
COc1cc(C(=O)NCCc2ccc3c(c2)OCCO3)ccc1OCC(=O)N1CCOCC1 | ? | 0 | 0 | 0 | 0 | 0
CCSc1nc2sc3c(c2c(=O)[nH]1)CCCC3 | - | - | - | 0 | - | 0
O=C(Nc1ccc2nc(-c3cccs3)[nH]c2c1)c1ccco1 | 0 | 10µM | 0 | 12.6µM | 0 | ?
CCOc1ccc(-c2cc(C(=O)NCCCN3CCN(CC)CC3)c3ccccc3n2)cc1 | 0 | 13µM | 0 | 13µM | 0 | 13µM
CN(Cc1ccccc1)C(=O)c1cc2c(s1)-c1ccc(Cl)cc1SC2 | ? | - | - | ? | - | 0
Cc1cc(C)cc(Nc2cc(C(=O)NCCCN(C)C3CCCCC3)c3ccccc3n2)c1 | ? | - | - | 7.9µM | - | ?
CCOC(=O)c1[nH]c(C)c(C(=O)Nc2ccc3c(c2)CCC3)c1C | 0 | 0 | 0 | 0 | 0 | 0
CSc1ccc(Cl)c(C(=O)NCc2ccco2)c1 | 0 | 0 | 0 | 0 | 0 | 0
COc1ccccc1/C=C/C=N/NC(=O)CCC1C(=O)NN=C1C (configuration not stated) | - | - | - | 0 | - | 0
CC(=O)c1cccc(NS(=O)(=O)c2ccc(N/C=C/C(=O)c3ccc(F)cc3)cc2)c1 | - | - | - | 0 | - | -
CCN1CCN(CCCNc2ncnc3nc[nH]c23)CC1 | 0 | 0 | 0 | 0 | 0 | 0
Cc1ccc(C(=O)CC2(O)C(=O)N(CCc3ccccc3)c3ccc(Cl)cc32)cc1 (configuration not stated) | ? | - | - | 16µM | - | ?
Cc1cc(=O)n2c(C)n[nH]c2n1 | 0 | 0 | 0 | 0 | 0 | 0
Cc1ccc(Nc2nc(CSc3nnnn3C)cs2)cc1 | 0 | 13µM | 0 | ? | 0 | ?
COc1cc2cc(C(c3nnnn3C3CCCC3)N3CCc4ccccc43)c(=O)[nH]c2cc1OC (configuration not stated) | ? | 0 | 0 | 0 | 0 | 0
Cc1nc2cc3nc(C)sc3cc2s1 | 0 | 16µM | 0 | ? | 0 | ?
COCCCNC(=O)c1cc2c(-c3ccc(Cl)cc3)nn(C)c2s1 | 0 | 0 | 0 | 0 | 0 | 0
Cc1ccc(-n2c(C)cc(C3N=C(N)Nc4nc5ccccc5n43)c2C)c(C)c1 (configuration not stated) | ? | 0 | 0 | 20µM | 0 | ?
SMILES | IkB signaling | Luciferase inh | Caspase-7 inhib | p53ts 39C kill | Caspase-1 inhib | p53ts 32C tox
NCCCCNS(=O)(=O)c1cccc2c(Cl)cccc12 | 0 | 0 | 0 | 16µM | 0 | 0
COc1ccc(C)cc1NC(=O)C(Cc1ccccc1)NS(=O)(=O)c1ccc(Br)s1 (configuration not stated) | 0 | - | - | 13µM | - | ?
COc1nc(C)ccc1-c1noc(-c2ccco2)n1 | 0 | 7.9µM | 0 | 13µM | 0 | 13µM
CCN(CC)S(=O)(=O)c1ccc2c(c1)N(CC(=O)N1CCN(c3cc(Cl)ccc3C)CC1)C(=O)CO2 | 0 | - | - | 0 | - | 0
O=c1n(CC2CO2)c(=O)n(CC2CO2)c(=O)n1CC1CO1 (configuration not stated) | ? | - | 0 | 15.8µM | 0 | 0[1.84 µM]
CCCCCCc1c(O)c2ccccc2[nH]c1=O | 0 | 0 | 0 | 0 | 0 | 0
COc1ccc(C(=O)N2CCC[C@@]3(CCN(c4ccncc4)C3)C2)cc1 | 0[11.4 µM] | 0[11.4 µM] | 0 | 0 | 0 | 0
CCCCCCCCCCCC1=C(O)C(=O)C=C(O)C1=O | 0 | 0 | 0 | 12.6µM | 0 | 12.6µM
Cc1ccc2[nH]c3c(c2c1)CN(C)CC3 | - | - | - | 0 | - | 0
CCN1C(C(=O)c2ccccc2)=C(OC(=O)c2ccccc2OC)c2ccccc2S1(=O)=O | ? | - | - | 10µM | - | ?
NC(=O)c1ccccc1N/C=C/C(=O)c1cccs1 | - | - | - | ? | - | 11µM
COc1ccc(C(=O)NCc2nc3ccccc3[nH]2)cc1OC | 0 | 0 | 0 | 0 | 0 | 0
CCOC(=O)c1c(C)[nH]c(C(=O)COC(=O)c2ccncc2)c1C | 0 | 0 | 0 | 0 | 0 | 0
CC(=O)Nc1cccc(-c2nc3ccccc3c(=O)o2)c1 | ? | 0 | 0 | 0 | 0 | 0
